# Screening results deposited in PubChem by National Center for Advancing Translational Sciences (NCATS).
# Gal4-VP16 FLuc: VP16 counterscreen qHTS for inhibitors of ROR gamma transcriptional activity. Drosophila S2 Gal4-VP16 UAS-luciferase, luminescence, 20 h. 310,000 tested, 3.5% active. AID 2546, 2010. Potency, µM (titrated, usually from 53.6 µM), hits mostly inhibitors;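 note: Gal4-VP16 expression switched on by copper sulfate through the metallothionein promoter; nearly all actives have a fitted effect of over 50% in size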
# RORgamma inh: qHTS for inhibitors of ROR gamma transcriptional activity; Drosophila S2 Gal4-RORgamma UAS-luciferase reporter, 20 h; Potency, µM (highest dose often 53.6 µM), actives largely listed as inhibitors; 310,000 tested, 5.4% active; AID 2551, 2010; note: nearly all actives have a fitted effect of over 60% in size
# Target sequence (P51450 whole entry, looked up, the tested form may be a part): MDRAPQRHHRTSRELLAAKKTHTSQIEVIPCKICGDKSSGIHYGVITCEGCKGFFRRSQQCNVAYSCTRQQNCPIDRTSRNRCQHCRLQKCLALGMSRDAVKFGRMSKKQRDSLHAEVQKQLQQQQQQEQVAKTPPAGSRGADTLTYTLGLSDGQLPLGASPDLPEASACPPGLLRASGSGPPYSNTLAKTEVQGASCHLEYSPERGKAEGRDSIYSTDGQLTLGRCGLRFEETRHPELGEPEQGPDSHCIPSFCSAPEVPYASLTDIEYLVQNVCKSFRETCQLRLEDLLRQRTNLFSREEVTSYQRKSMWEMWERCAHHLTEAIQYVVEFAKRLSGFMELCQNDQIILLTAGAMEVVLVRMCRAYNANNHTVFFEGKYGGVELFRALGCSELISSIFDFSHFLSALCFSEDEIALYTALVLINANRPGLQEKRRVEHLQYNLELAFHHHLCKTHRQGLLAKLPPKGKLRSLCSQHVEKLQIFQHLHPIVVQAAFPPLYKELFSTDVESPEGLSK
#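 Using a luciferase readout, inhibitors were identified by reduced reporter activity in Drosophila cells coexpressing a copper-inducible Gal4–ROR gamma fusion and UAS-driven Photinus luciferase, incubated 20 hr after 700 uM copper sulfate.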
# SW480 rerep: A quantitative high throughput screen for small molecules that induce DNA re-replication in SW480 colon adenocarcinoma cells. SW480 DNA re-replication, Hoechst DNA content imaging, 48 h. Potency, µM (series often up to 46.1 µM), most hits filed as activators. 340,000 tested, 1.8% active; note: nearly all actives have a fitted effect of over 55% in size
#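 Cells (250 per well) received 23 nL compound or DMSO by pin tool and were kept 48 hr at 37 C, 5% CO2. Nuclei were then stained with Hoechst for 40 min and scanned for DNA content.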
# KB-V1 MDR tox: qHTS assay for MDR1-selective chemotherapeutics: Primary screen using the drug-selected MDR subline cells KB-V1; Potency, µM (doses to about 46.1 µM), usual class: cytotoxic; AID 1347076, 2019; 400,000 tested, 3.4% active; KB-V1 MDR cells viability, CellTiter-Glo, 72 h; note: nearly all actives have a fitted effect of over 60% in size
#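 qHTS viability screen in drug-selected KB-V1 MDR cells: 72 h compound treatment at 37 degrees C, ATP luminescence end point.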
# MCF10A rereplic: A quantitative high throughput screen for small molecules that induce DNA re-replication in MCF 10a normal breast cells; MCF 10A DNA re-replication, Hoechst nuclear intensity, 48 h; Potency, µM (doses to about 46.1 µM), hits mostly activators; 350,000 tested, 2.9% active; note: nearly all actives have a fitted effect of over 50% in size
# KB-3-1 tox: qHTS assay for MDR1-selective chemotherapeutics: Primary screen using the parental adenocarcinoma cell KB-3-1. KB-3-1 viability, CellTiter-Glo ATP luminescence, 72 h. Potency, µM (highest dose often 46.1 µM), hits mostly cytotoxic. 400,000 tested, 1.4% active. AID 1347075, 2019; note: nearly all actives have a fitted effect of over 60% in size
#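 72 h, 37 °C compound treatment of KB-3-1 parental cells; CellTiter-Glo added, 10 min, luminescence read. Data corrected against DMSO-only plates and normalized before curve fitting.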
# Numbers stand for hits; . = inactive; ? = inconclusive; / = no result shown; [ ] = dose if it differs, or a comment. This is a sample that favours compounds with a hit; in the whole collection about 10% have one here. Calls come from the whole dose curve; as a rule, active = well fitted curve in the direction sought with a large enough effect; inconclusive = small, poorly fitted or top-dose-only effect, or another doubt; inactive = no such curve, though single readings can be large; an effect the other way counts as inactive or inconclusive.
SMILES,Gal4-VP16 FLuc,RORgamma inh,SW480 rerep,KB-V1 MDR tox,MCF10A rereplic,KB-3-1 tox
Nc1ncnc2c(C3OC(CO)C(O)C3O)c[nH]c12 (configuration not stated),/,/,0.21µM,0.29µM,?,0.18µM
O=C(NC(=S)N(CCO)Cc1ccccc1)c1ccc(F)cc1Cl,2.82µM,0.562µM,.,.,.,.
COCCNC(=S)NN=C1CCCCCC1,6.31µM,2µM,?,.,8.2µM,.
CC(=O)N1CCc2c(sc3c2c(=O)n(Cc2ccccc2)c(=O)n3Cc2ccccc2Cl)C1,/,/,/,.,/,.
CCOc1cc(CNC(=O)c2ccc3nc(C(C)C)oc3c2)cc(OCC)c1OCC,/,/,/,.,/,.
CCOC(=O)c1ccc(NC(=O)c2nc[nH]c2C(=O)NCCCNC(=O)c2[nH]cnc2C(=O)Nc2ccc(C(=O)OCC)cc2)cc1,/,/,.,.,.,.
COc1cc(CN2C[C@@H](CO)O[C@@H](n3cnc4c(NCC(C)C)ncnc43)C2)cc(OC)c1OC,/,/,/,.,/,.
COc1ccccc1/C=N/NC(=S)Nc1cccnc1,?,0.708µM,.,.,.,.
CCn1c(SCC(=O)Nc2cccc(Cl)c2)nnc1-c1nonc1NC(C)=O,/,/,/,.,/,.
CN1CCN(C(=O)c2ccc(-c3cnc4cccnn34)cc2)CC1,/,/,/,.,/,.
CCc1ccc(N(C(=O)c2snc(C(N)=O)c2N)C(C(=O)NC2CCCC2)c2ccco2)cc1 (configuration not stated),.,.,?,23µM,6.5µM,?
Cc1csc(NC(=O)c2ccc3ccccc3n2)n1,7.1µM,2.5µM,.,?,.,.
Nc1nc2n(n1)C(c1cccs1)CC(c1ccc(F)cc1)N2 (configuration not stated),.,.,.,.,.,.
O=C(O)c1ccccc1N/N=C\c1ccnc2ccccc12,?,5.01µM,.,.,.,?
COc1ccccc1-c1cn[nH]c1-c1ccc(OCc2ccccc2F)cc1O,?,8.91µM,?,.,7.31µM,.
CCC(=O)N1CCCc2cc(S(=O)(=O)N3CCC(C(=O)NC4CCC(C)CC4)CC3)ccc21 (configuration not stated),/,/,/,.,/,.
N#Cc1ccsc1NC(=O)CN1CCN(c2ccc(O)cc2)CC1,.,.,.,.,?,.
COc1ccc(-c2nnc(SCC(=O)Nc3sc4c(c3C#N)CCCC4)n2-c2ccccc2)cc1,.,?,.,.,?,.
CCOc1ccc(-c2nnc(SCC(=O)Nc3ccc4c(c3)c3ccccc3n4CC)n2N)cc1,22µM,?,?,.,10µM,.
CCOC(=O)c1ccc(NC(=O)Cn2cnc3sc(C(=O)OCC)c(C)c3c2=O)cc1,/,/,/,.,/,.
CCOc1ccc2nc(NC(=O)Cn3[nH]c(=O)c4ccccc4c3=O)sc2c1,.,?,.,.,21µM,?
Cc1ccccc1C(=O)Nc1cccc(-c2cn3cccnc3n2)c1,/,/,/,.,/,.
COc1ccc(NC(=O)N(C)[C@H]2C[C@H]3c4[nH]c5ccc(-c6ccc(OC)cc6)cc5c4CCN3C[C@H]2[C@H](C)O)cc1,/,/,/,?,/,20.6µM
COc1cc(OC)cc(C(=O)NC(C)c2ccc(Br)cc2)c1 (configuration not stated),.,.,.,.,.,.
Cn1c(Cc2ccccc2)nnc1SCC(=O)NCCc1ccccc1,.[10 µM],.,.,.,0.581µM,.
SMILES,Gal4-VP16 FLuc,RORgamma inh,SW480 rerep,KB-V1 MDR tox,MCF10A rereplic,KB-3-1 tox
Fc1ccccc1/C=N/Nc1nc2ccccc2o1,11µM,6.3µM,.,.,.,.
CCn1c(O)c(N=NC(=S)NCC2CCCO2)c2ccccc21 (configuration not stated),1.78µM,0.282µM,.,?,.,.
c1ccc(-c2nnsc2-c2ccccc2)cc1,.,.,.,.,.,.
O=[N+]([O-])c1ccc(Sc2nnnn2-c2ccccc2)c(Cl)c1,.,?,?,?,4.1µM,?
COCCNC(=S)Nc1cccc2cnccc12,.,.,.,.,.,.
COc1ccccc1-c1nnc(SCC(=O)c2c(N)n(C3CC3)c(=O)[nH]c2=O)o1,/,/,.,.,.,.
O=C(CSc1nc(Nc2ccccc2)nc(N2CCOCC2)n1)Nc1ccc2c(c1)OCCO2,.,?,.,.,18.4µM,.
O=C(COc1ccc(-c2nnco2)cc1)NCc1ccccc1Cl,.,?,.,.,.,.
CCOC(=O)N1CCN(CCC(=O)c2ccc(OC)cc2)CC1,.,.,?,.,14.6µM,.
Cn1ncc2c(O/N=C(\N)c3ccc(C(C)(C)C)cc3)ncnc21,?,.,9.2µM,13µM,18µM,?
Cc1cc(CN(C)C(=O)c2cc(COc3ccc(F)cc3Cl)on2)n[nH]1,?,.,.,21µM,.,.
O=C(NCc1ccccc1F)C(=O)NCC(c1cccs1)S(=O)(=O)c1cccs1 (configuration not stated),/,/,/,.,/,.
Fc1ccc(-c2cc(-c3ccccc3)c3c(n2)-c2cc(F)ccc2OC3)cc1,/,/,/,.,/,.
CCCC(NC(=S)NCC1CCCO1)C12CC3CC(CC(C3)C1)C2 (configuration not stated),3.16µM,0.447µM,.,.,.,.
CCN(CC)S(=O)(=O)c1cc([N+](=O)[O-])ccc1NNC(=O)Nc1ccc(F)cc1,.,.,.,.,23µM,?
CC(NC(=O)c1ccccc1Cl)NC(=O)c1ccccc1Cl,.,.,?,?,?,.
O=c1cc(C(Cl)(Cl)Cl)oc2c1ccc1ccccc12,5.62µM,1.41µM,13µM,.,8.2µM,?
COc1ccc(/C=C/C2=C[C@]3(C)C[C@]2(C)[C@H](c2ccc(OC)cc2)CC3=O)cc1,.,.,/,/,/,/
O=C(Nc1nc(-c2nc3ccccc3s2)cs1)C1CC1,?,5.62µM,?,.,.,.
COc1cccc(NC(=O)c2cc(-c3ccc(C)o3)nc3ccccc23)c1,.,.,?,.,.,.
CC1(C)CC(=O)C(C=NCCN2CCOCC2)=C(O)C1,.,.,6.5µM,.,.,.
Cc1ccc(Cl)c(OCCCN(C)Cc2ccccc2)c1,.,.,?,.,.,.
Cc1nn(-c2cc(C)c3ccccc3n2)c2c1CCC2,?,2.2µM,.,?,.,?
O=C(Cn1c(=O)n(Cc2ccco2)c(=O)c2ccccc21)Nc1cccc(F)c1,/,/,/,.,/,.
Cc1ccc(C(=O)Nc2ccc3oc(-c4ccc(C(C)(C)C)cc4)nc3c2)cc1,/,/,/,.,/,.
